Reference: PubChem BioAssay AID588342 (National Center for Advancing Translational Sciences (NCATS), 2011)
Among all 360,000 compounds or so, about 25,000 (6.9%) were called active. Inconclusive results (about 9%) are left out. The call rests on the fitted dose curve; in most records, active means well fitted inhibition curve with a large enough effect; inconclusive means small, poorly fitted or top-dose-only effect; inactive means flat fitted curve, though single readings scatter. Many of the other results were omitted from the sample, so actives are more common in it than they were.

biological target: Luciferin 4-monooxygenase (Photinus pyralis) (UniProt P08659); assay: qHTS profiling assay for firefly luciferase inhibitor/activator using purifed enzyme and Km concentrations of substrates (counterscreen for miR-21 project); details: purified FLuc, luminescence inhibition; series mostly up to 57.5 µM; activity change, negative = inhibition: at the top concentration; further: nearly all actives have a fitted effect of over 55% in size;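 on activity change, negative = inhibition: plate controls were vehicle for no effect and reference inhibitor for full effect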
Sequence (P08659 whole entry, looked up): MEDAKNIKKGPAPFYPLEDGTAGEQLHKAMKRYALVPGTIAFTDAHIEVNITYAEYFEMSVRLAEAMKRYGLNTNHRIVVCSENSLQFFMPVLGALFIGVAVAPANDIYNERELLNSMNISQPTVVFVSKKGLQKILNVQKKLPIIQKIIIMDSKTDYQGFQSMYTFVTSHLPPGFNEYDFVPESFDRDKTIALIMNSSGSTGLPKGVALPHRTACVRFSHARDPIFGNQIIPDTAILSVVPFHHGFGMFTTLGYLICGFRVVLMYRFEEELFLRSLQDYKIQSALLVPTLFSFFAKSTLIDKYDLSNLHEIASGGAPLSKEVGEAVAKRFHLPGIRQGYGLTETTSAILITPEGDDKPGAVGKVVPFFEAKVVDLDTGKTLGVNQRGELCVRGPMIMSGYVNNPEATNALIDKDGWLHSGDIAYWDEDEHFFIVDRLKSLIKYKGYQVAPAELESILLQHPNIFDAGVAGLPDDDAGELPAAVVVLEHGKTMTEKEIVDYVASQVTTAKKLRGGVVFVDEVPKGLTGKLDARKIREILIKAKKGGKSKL
Method in brief: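 Purified P. pyralis luciferase (10nM final) with 10uM D-luciferin and 10uM ATP (Km levels) in 50mM Tris acetate pH 7.5, 10mM Mg acetate, 0.01% Tween-20, 0.05% BSA; qHTS 6-point titration, ~60 µM downward; luminescence read.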
Potency means the concentration at half of the fitted maximal effect.

| Compound | activity change, negative = inhibition | Potency |
| --- | --- | --- |
| CCOC(=O)c1cc2cc(C)ccc2[nH]1 |  | 12 µM (active) |
| CCCCN1Cc2c(nc3cc(-c4ccccc4)[nH]n3c2=O)C1=O |  | 19 µM (active) |
| COc1ccc(CN(C)C(=O)CC(c2ccccc2)c2ccccc2)cc1 | 0.703% (inactive) |  |
| Cc1ccc(C)c(NC(=O)CCC(=O)NNC(=O)c2cccs2)c1 | -2.71% (inactive) |  |
| Cc1cc(=O)[nH]c(N/N=C/c2c(C)nn(-c3ccccc3Cl)c2Cl)n1 |  | 21.3 µM (active) |
| O=C(O)c1cccc(S(=O)(=O)N2CC=C(c3ccccc3)CC2)c1 | -6.25% (inactive) |  |
| CCOc1ccc(CNC(=O)C2CCN(c3nnc(-n4cccc4CNc4ccc(C)cc4)s3)CC2)cc1OC | 0.851% (inactive) |  |
| COc1ccc(Oc2cn[nH]c2-c2ccc(OC)cc2O)cc1 | -12.5% (inactive) |  |
| CC(C)OC(=O)CN1C(=O)C(=O)c2ccccc21 | -0.663% (inactive) |  |
| O=C(NCCSc1ccccc1)c1ccco1 |  | 23.9 µM (active) |
| COc1ccc(/C=C2\SC(=S)N(CCC(=O)Nc3cccc(C(=O)O)c3)C2=O)cc1OC |  | 6.75 µM (active) |
| COc1cccc(C2=CC(=O)C[C@H](c3ccc(OC)c(OC)c3)C2)c1 | -2.01% (inactive) |  |
| CCC(C(=O)Nc1cccc(Cl)c1C)n1nc(-c2ccc(C)cc2)ccc1=O (configuration not stated) | 3.5% (inactive) |  |
| Oc1ccccc1-c1cc(-c2ccc(Cl)cc2)n[nH]1 |  | 0.953 µM (active) |
| CCOC(=O)c1ccc(NC(=O)CSc2nc3c([nH]c4ccccc43)c(=O)n2C)cc1 | 2.26% (inactive) |  |
| COc1ccc(OCCNC(=O)c2cc(C3CC3)nc3c2cnn3C(C)C)cc1 | -1.66% (inactive) |  |
| NC(N)=N/N=C/c1ccc(OCc2ccc(Cl)cc2Cl)cc1 |  | 16.9 µM (active) |
| COc1cccc(-c2nc(S(=O)(=O)c3ccc(C)cc3)c(NCc3ccccc3)o2)c1 | 3.23% (inactive) |  |
| Nc1c(C(=O)NCc2ccccc2)sc2nc3c(cc12)C(=O)CCC3 | 2.35% (inactive) |  |
| CC(C)(C)OC(=O)N[C@H](C(=O)OC(C)(C)C)c1ccc(Br)cc1 | 4.47% (inactive) |  |
| Cc1[nH]n(-c2ccc([N+](=O)[O-])cc2)c(=O)c1C=NCCN1CCN(C(=O)c2ccccc2F)CC1 | -12% (inactive) |  |
| CCOC(=O)c1cn(CC)c2cc(F)c(F)cc2c1=O | 5.04% (inactive) |  |
| Cc1ccc2nc(COc3ccc(NC(=O)COc4ccccc4F)cc3)cc(=O)n2c1 | -1.49% (inactive) |  |
| COC(=O)c1cnc(Nc2cc(C)ccc2OC)c2ccccc12 | -11.7% (inactive) |  |
| Cc1ccc(-c2nn(-c3ccccc3)cc2C(=O)Nc2cccc(S(=O)(=O)N3CCOCC3)c2)cc1 | -3.14% (inactive) |  |
| COc1ccc(-c2noc(CCCC(=O)NC3CCCC3)n2)cc1OC | 1.08% (inactive) |  |

| Compound | activity change, negative = inhibition | Potency |
| --- | --- | --- |
| COc1cccc(CSc2nc3nc(C)cc(C)n3n2)c1 | -7.46% (inactive) |  |
| Cc1ccc(-n2nc3c(c2NC(=O)c2ccc4c(c2)OCO4)CSC3)c(C)c1 | 0.872% (inactive) |  |
| Cc1ccccc1NC(=O)Cn1c(=O)n(CCc2ccccc2)c(=O)c2ccccc21 | 4.4% (inactive) |  |
| CC(=O)Cn1ncc(N2CCOCC2)c(Br)c1=O | -1.76% (inactive) |  |
| CC(C)NC(=O)NCCCCCCS(C)=O (configuration not stated) | -2.89% (inactive) |  |
| CSCCC(NC(=O)c1ccc(Cl)cc1Cl)C(=O)NNC(=O)c1csc(N2CCOCC2)n1 (configuration not stated) |  | 23.9 µM (active) |
| O=S(=O)(Nc1ccccc1Br)c1cccs1 | -2.09% (inactive) |  |
| Cc1ccc(Cn2c(=O)n(-c3ccc(C)cc3)c(=O)c3c2c2cc(C)ccc2n3C)cc1 | 0.879% (inactive) |  |
| COc1cc2ccccc2cc1C(=O)Nc1ccccc1C |  | 8.49 µM (active) |
| CC(NCCc1ccc(S(N)(=O)=O)cc1)C(=O)NCc1ccccc1 (configuration not stated) | 2% (inactive) |  |
| CCn1c(=O)c(=O)n(CC)c2cc(N3CCCCC3)c(NC(=O)c3ccc(Cl)cc3)cc21 | 2.47% (inactive) |  |
| NS(=O)(=O)c1ccc(CCNC(=O)COC(=O)COc2cccc(C(F)(F)F)c2)cc1 | 3.88% (inactive) |  |
| CCOc1ccc(C(=O)c2cn(Cc3ccccc3OC)c3ccc(F)cc3c2=O)cc1 | 0.01% (inactive) |  |
| COc1ccccc1C(=O)OCc1cc(=O)n2nc(-c3cccs3)sc2n1 | 4.29% (inactive) |  |
| Cc1ccc2[nH]c(=O)c(COC(=O)c3ccccn3)cc2c1 | 11.8% (inactive) |  |
| Cc1ccccc1OCC(=O)Nc1ccc(N2CCN(C(=O)C(C)C)CC2)c(Cl)c1 | 4.38% (inactive) |  |
| COc1ccccc1NC(=O)c1cc(Cl)nc2ccccc12 | -8.53% (inactive) |  |
| CC(C)c1nc2ccc(C(=O)O)cc2[nH]1 |  | 15.1 µM (active) |
| Cc1cc(C(=O)O)ccc1[N+](=O)[O-] | 2.58% (inactive) |  |
| O=C1CCNCCN1[C@H](CO)Cc1ccccc1 | 1.19% (inactive) |  |
| CCc1ccc(-n2nc(C)c3c(C)cc(=O)n(CC(=O)Nc4ccc(F)cc4C)c32)cc1 | 1.92% (inactive) |  |
| Cc1nnc(SCC(=O)NCCOc2ccc(Cl)cc2)n1-c1ccccc1 | -2.21% (inactive) |  |
| Clc1ccc(COn2c(-c3ccc(Cl)cc3Cl)nc3ncccc32)cc1 | -2.6% (inactive) |  |
| COc1ccc(C(=O)NNC(=O)c2cnccn2)cc1[N+](=O)[O-] | 6.8% (inactive) |  |
| Cc1cc(C(=O)OCC(=O)Nc2ccccc2Cl)c(C)o1 | -19.8% (inactive) |  |
| Cc1ccc(CN2CCC(CNC(=O)c3cnn(-c4ccccc4Cl)c3C3CCN(C(=O)OC(C)(C)C)CC3)CC2)cc1 | -4.29% (inactive) |  |
